Inconclusive results are not listed. The source made the active and inactive calls. The calls were made as follows: active = hit-call score of the fitted dose curve at least 0.9, where 1 is the maximum; inconclusive = response in the unintended direction; inactive = score below 0.9.

As usually defined, the AC50 is the concentration giving half of the maximal activity seen.

A short description of the experiment: TOX21_p53_BLA_p4_viability: Viability Assessment in the Tox21 HCT-116 p53 Agonism Beta-lactamase Assay, Phase 4 (AID 2283597).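 Also: hits lower the luminescence signal meaning cytotoxicity.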 From the text:
TOX21_p53_BLA_p4 is a cell-based, single-readout assay that uses HCT116, a human intestinal cell line, […] in a 1536-well plate.TOX21_p53_BLA_p4_viability is an assay readout measuring cellular ATP content and detected with CellTiter-Glo Luciferase-coupled ATP quantitation.TOX21_p53_BLA_p4_viability used a type of viability reporter where loss-of-signal activity can be used to understand changes in the cell viability. Furthermore, this assay endpoint can be referred to as a secondary readout, because this assay has produced multiple assay endpoints where this one serves a viability function. To generalize the intended target to other relatable targets, this assay endpoint is annotated to the cell cycle intended target family, where the subfamily is cytotoxicity.
Thawing Method: Place 14 mL of pre-warmed thaw medium into a 15 mL of conical tub. Remove the vial of cells to be thawed from liquid nitrogen and thaw rapidly by placing at 37C in a water bath with gentle agitation for 1-2 minutes. Decontaminate the vial by wiping with 70% ethanol before opening in a biological safety cabinet. Transfer the vial contents drop-wise into 14 mL of thaw medium in a sterile 15-mL conical tub. Centrifuge cells at 900 rpm for 4 minutes and resuspend in thaw medium. Transfer contents to the T75 tissue culture flask containing Thaw Medium and place flask in a humidified 37C/5% CO2 incubator. Switch to growth medium at first passage.Propagation Method: Aspirate medium, rinse once in DPBS, add 0.25% Trypsin/EDTA and swirl to coat the cell evenly. Add an equal volume of Growth Medium to inactivate Trypsin after 2-3 minutes incubation at 37C. Centrifuge cells at 900 rpm for 4 minutes and resuspend in growth medium. Cell should be passage or fed at least twice a week.Assay Protocol: Harvest cells from culture in growth medium and resuspend in assay medium. 2.2 Dispense 4000 cells/5 uL/well into 1536-well black/clear bottom plates using a Multidrop dispenser. After the cells were incubated at 37C for 5 hours, 23 nL of compounds dissolved in DMSO were transferred to the assay plate by a PinTool resulting in a 217-fold dilution. Incubate the plates for 16 hours at 37C, 5% CO2. Add 1 uL of 6X LiveBLAzer FRET B/G (CCF4-AM) Substrate Mixture to each well using a BioRAPTR dispenser and incubate the plates at room temperature for 2 hours. Measure fluorescence intensity at 460 and 530 nm emission and 405 nm excitation by an Envision detector. Data is expressed as the ratio of 460nm/530nm emissions. Add 4 uL of Cell-titer Glo to each well using BioRAPTR and incubate the plates at room temperature for […]. For cell viability readout that measures cytotoxicity, 4 ul/well of CellTiter-Glo reagent was added into the assay plates using a Flying Reagent Dispenser. After 30 min incubation at room temperature, the luminescence intensity in the plates was measured using a ViewLux plate reader.
For `OC(CCN1CCCCC1)(c1ccccc1)c1ccccc1`, the outcome was inactive.

On to `Cc1cc2nc(N)sc2cc1C`, for which the molecule was called inactive. On to `OC[C@@H](O)[C@@H](O[C@@H]1O[C@H](CO)[C@H](O)[C@H](O)[C@H]1O)[C@H](O)[C@@H](O)CO`, for which the outcome was inactive. With `COC(=O)C1=C(C)NC(COC(N)=O)=C(C(=O)OC(C)C)C1c1cccc(Cl)c1Cl` (stereo not given), the half-maximal activity concentration (AC50) was 35.2 µM (active). Take `CCOC(=O)c1cc(-c2ccccc2)nc2ccc(C)cc12`: the molecule was classed as inactive.

`C[C@@H](O)[C@H](N)C(=O)O`: the molecule was classed as inactive. With `C[N+](C)(C)CCOC(=O)CCC(=O)OCC[N+](C)(C)C`, the molecule was called inactive. Same read-out and setting: in the case of `c1ccc2c(c1)CCc1ccccc1N2` it was “inactive”; in that of `C[C@H]1[C@@H](OC(=O)CCC(=O)O)O[C@@H]2OC3(C)CC[C@H]4[C@H](C)CC[C@@H]1[C@@]24OO3`, “inactive”; in that of `CCCCCCCCCCCCCCCCCCOCCO`, “inactive”. Take `CC[C@H]1NC(=O)[C@@H](NC(=O)c2ncccc2O)[C@@H](C)OC(=O)[C@H](c2ccccc2)NC(=O)[C@@H]2CC(=O)CCN2C(=O)[C@H](Cc2ccccc2)N(C)C(=O)[C@@H]2CCCN2C1=O`: the call was inactive. Still for that read-out and setting: under `O=C(O)c1ccc(OCCn2ccnc2)cc1` stands “inactive”; under `CC(=O)Nc1cccc(O)c1`, “inactive”; under `Cc1ccc2c(c1)c1c3n2CCNC3CCC1` (stereo not given), “inactive”.

Regarding `CCN(CC)CCCN(c1ccccc1)C1Cc2ccccc2C1`, the half-maximal activity concentration (AC50) is 2.11 µM (active). For `CC1CCc2c(N3CCC(O)CC3)c(F)cc3c(=O)c(C(=O)O)cn1c23` (stereo not given), the outcome was inactive. Consider `Cc1nc2sccn2c(=O)c1CCN1CCC(=C(c2ccc(F)cc2)c2ccc(F)cc2)CC1`, for which the AC50 is 23 µM (active). With `CC1(C)S[C@@H]2[C@H](NC(=O)C(C(=O)O)c3ccsc3)C(=O)N2[C@H]1C(=O)O` (stereo not given in full), the molecule was called inactive. The same measure, in the same setting: in the case of `NS(=O)(=O)c1cc(C2(O)NC(=O)c3ccccc32)ccc1Cl` (stereo not given) it was “inactive”; in that of `CCOC(=O)Cc1cccc(-c2cc(CCCCCCc3ccc(O[C@H]4O[C@H](COC(C)=O)[C@@H](OC(C)=O)[C@H](OC(C)=O)[C@@H]4OC(C)=O)c(-c4cccc(CC(=O)OCC)c4)c3)ccc2O[C@H]2O[C@H](COC(C)=O)[C@@H](OC(C)=O)[C@H](OC(C)=O)[C@@H]2OC(C)=O)c1`, “inactive”; in that of `C[C@@H]1[C@H](O)[C@@H](C)/C=C/C=C/C=C/C=C/C=C/C=C/C=C/[C@H](O[C@@H]2O[C@H](C)[C@@H](O)[C@H](N)[C@@H]2O)C[C@@H]2O[C@](O)(C[C@@H](O)C[C@@H](O)[C@H](O)CC[C@@H](O)C[C@@H](O)CC(=O)O[C@H]1C)C[C@H](O)[C@H]2C(=O)O`, “inactive”. On the same count and under the same terms, under `O=C(O)c1ccc(-n2nc(-c3ccccc3O)nc2-c2ccccc2O)cc1` stands “inactive”. On to `NCCCCCC(=O)O`, for which the result was inactive. As to `OC1(c2ccc(Cl)c(C(F)(F)F)c2)CCN(CCCC(c2ccc(F)cc2)c2ccc(F)cc2)CC1`, the AC50 was 20 µM (active). As to `COc1cc(CNC(=O)CCCC/C=C/C(C)C)ccc1O`, the molecule was called inactive. The same measure, in the same setting: under `Cc1ncc(CSSCc2cnc(C)c(O)c2CO)c(CO)c1O` stands “inactive”.

With `Cc1ccc(O)c2ncccc12`, the call was inactive. On to `CCN1CCCC1CNC(=O)c1cc(S(=O)(=O)CC)ccc1OC` (stereo not given), for which the result was inactive. Consider `CC1(C)CCC(C)(C)c2cc(NC(=O)c3ccc(C(=O)O)cc3)ccc21`, for which the AC50 was 36.1 µM (active). `CCCC(C)c1ccccc1O` (stereo not given): the molecule was called inactive. Same read-out and setting: under `NC(N)=NCC1COc2ccccc2O1` (stereo not given) stands “inactive”; under `Cc1cc(C(=O)NCCc2ccc(S(=O)(=O)NC(=O)NN3CCCCCC3)cc2)no1`, “inactive”. In the case of `CN(CCO)CC(O)Cn1cnc2c1c(=O)n(C)c(=O)n2C` (stereo not given) (tested in a mixture with another compound), the molecule was called inactive. Same read-out and setting: in the case of `CN(C(=O)CO)c1c(I)c(C(=O)NCC(O)CO)c(I)c(C(=O)NCC(O)CO)c1I` (stereo not given) it was “inactive”; in that of `NS(=O)(=O)c1cc2c(cc1Cl)NC=NS2(=O)=O`, “inactive”; in that of `CC(=O)OCC(=O)[C@@]1(O)CC[C@H]2[C@@H]3CCC4=CC(=O)C=C[C@]4(C)[C@@]3(F)[C@@H](O)C[C@@]21C`, “inactive”. Consider `CC(C)N1CCN(c2ccc(OC[C@H]3CO[C@](Cn4cncn4)(c4ccc(Cl)cc4Cl)O3)cc2)CC1`, for which the half-maximal activity concentration (AC50) is 10.3 µM (active).

Consider `CC1(C)C(=O)C(C)(C)C1=O`, for which the result was inactive. Still for that read-out and setting: in the case of `O=c1[nH]c2ccc(Cl)cc2o1` it was “inactive”. Consider `O=C1OC(O)C(C(Cl)Cl)=C1Cl` (stereo not given), for which the AC50 is 12.7 µM (active).

These data come from PubChem BioAssay (EPA / NIEHS).
